# In PubChem BioAssay (Tox21):
# Records with an inconclusive call do not appear. Where a call stands in place of a potency, no number is given. Activity calls are given as the source filed them. Unless noted, calls follow the shape of the dose curve; as a rule, active = well fitted cell-killing curve with a large enough effect in the repeat runs; inconclusive = weak or mixed curves; inactive = flat fitted curve, though single readings scatter.
# Assay: qHTS assay to identify small molecule agonists of the estrogen related receptor (ERR) signaling pathway from Tox21 library (AID 1224849; calls by dose curve; also: nearly all actives have a fitted effect of over 15% in size)
# Details: ERR reporter cell line, ONE-Glo luciferase, 18 h; at 92.4 µM (top of the series) unless noted
# Summary of the method: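 Six hours post-seeding at 37 C/5% CO2, ERR cells receive DMSO-solubilised compounds; after 18 h at 37 C, ONE-Glo reagent is applied and luminescence recorded.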
row,SMILES,"activity change, positive = activation"
1,O=C1c2ccccc2C(=O)c2ccccc21,10.5% [at 19 µM] (inactive)
2,CC(C)(C)NCC(O)c1cc(Cl)c(N)c(Cl)c1 (stereo unspecified),6.3% [at 42.5 µM] (inactive)
3,C=C(C)CN(CC)c1c([N+](=O)[O-])cc(C(F)(F)F)cc1[N+](=O)[O-],1.77% (inactive)
4,Nc1c(Br)cc([N+](=O)[O-])cc1[N+](=O)[O-],-26.5% (inactive)
5,CS(=O)(=O)c1cc(C(F)(F)F)ccc1C(=O)c1cnoc1C1CC1,9.23% (inactive)
6,CCCCOC(=O)[C@@H](C)Oc1ccc(Oc2ccc(C#N)cc2F)cc1,-5.11% (inactive)
7,NC(=O)O,-1.74% (inactive)
8,COC(=O)c1c(C(F)F)nc(C(F)(F)F)c(C2=NCCS2)c1CC(C)C,1.38% (inactive)
9,CCN(CC)C(=O)[C@@H]1C=C2c3cccc4[nH]cc(c34)C[C@H]2N(C)C1,-24.6% [at 240 µM] (inactive)
10,CNNC,6.11% (inactive)
11,CCC#N,0.336% (inactive)

# Assay: qHTS RealTime-Glo MT Cell Viability Assay in HepG2 cells - 24 hour (AID 1224867); also: nearly all actives have a fitted effect of over 50% in size
# Details: RealTime-Glo luminescence; series mostly up to 76.8 µM
# Summary of the method: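 qHTS, HepG2, 600 cells/well, RealTime-Glo (NanoLuc + prosubstrate) added with cells; 5 h preincubation; DMSO compound addition; 37 C; luminescence at 0/8/16/24/32/40 h.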
row,SMILES,Potency
1,Clc1ccccc1N1CCNCC1,inactive
2,CC(C)(C)NCC(O)c1cc(Cl)c(N)c(Cl)c1 (stereo unspecified),inactive
3,Nc1ccccc1Cl,inactive
4,COc1ncc(F)c2nc(S(=O)(=O)Nc3c(F)cccc3F)nn12,inactive
5,CN(N=O)C(N)=O,inactive
6,CCCCCCBr,inactive
7,ClC(Cl)Br,inactive
8,COC(=O)C(c1ccccc1)C1CCCCN1 (stereo unspecified),inactive
9,COc1ccc2c(c1OC)CN1CCc3cc4c(cc3C1C2)OCO4 (stereo unspecified),inactive
10,C=C(C)CN(CC)c1c([N+](=O)[O-])cc(C(F)(F)F)cc1[N+](=O)[O-],inactive
11,Nc1c(Br)cc([N+](=O)[O-])cc1[N+](=O)[O-],inactive
12,CNCC(=O)c1ccc(O)c(O)c1,inactive
13,CS(=O)(=O)c1cc(C(F)(F)F)ccc1C(=O)c1cnoc1C1CC1,inactive
14,COC(=O)C(C)Oc1ccc(Oc2ccc(Cl)cc2Cl)cc1 (stereo unspecified),inactive
15,Nc1cnn(-c2ccccc2)c(=O)c1Cl,inactive
16,CCCSC(=O)N(CCC)CCC,inactive
17,CC(C(=O)c1ccccc1)N(C)C (stereo unspecified),inactive
18,CCCSP(=O)(OCC)Oc1ccc(Br)cc1Cl (stereo unspecified),inactive
19,COC(=O)c1c(C(F)F)nc(C(F)(F)F)c(C2=NCCS2)c1CC(C)C,inactive
20,C#C[C@]1(O)C=C[C@H]2[C@@H]3CCC4=CC(=O)CC[C@@H]4[C@H]3CC[C@@]21CC,inactive
21,COc1ccc(C(=O)N2CCCC2=O)cc1,inactive
22,ClC(Cl)C(Cl)Cl,inactive
23,COC(=O)C1=CCCN(C)C1,inactive
24,CCC1(c2ccccc2)C(=O)N=C(O)NC1=O (stereo unspecified),inactive
25,CNNC,inactive
26,CNC(=O)Oc1c(C(C)(C)C)cc(C)cc1C(C)(C)C,inactive
27,Cc1ncc(CNC(=O)N(CCCl)N=O)c(N)n1,inactive
28,CCC#N,inactive
29,O=[N+]([O-])c1ccc2c3c(cccc13)CC2,inactive
30,CC1CCCCC1NC(=O)Nc1ccccc1 (stereo unspecified),inactive
